# KB-V1 MDR tox = KB-V1 MDR subline cytotoxicity | Potency, µM (doses to about 46.1 µM), actives largely listed as cytotoxic | KB-V1 MDR cells viability, CellTiter-Glo, 72 h | hit rate 3.4% among 400,000; further: on the % scale 0 is the no-effect control and ±100 the full control effect; nearly all actives have a fitted effect of over 60% in size
#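 Cytotoxicity toward P-gp-expressing KB-V1 cells was determined as loss of CellTiter-Glo luminescence after 72 h at 37 degrees C. Compounds were tested in quantitative HTS format across a concentration range, with curves fitted to normalized data.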
# PINK1 modulator = modulators of PINK1 expression; PINK1 immunofluorescence, high-content cytometry, 24 h; Potency, µM (top dose mostly 76.6 µM), without a hit: top-dose activation (PINK1 increase), usual class: activators; hit rate 0.2% among 410,000; AID 624263; active means well fitted activation curve with a large enough effect; inconclusive means small, poorly fitted or top-dose-only effect; cell line not stated here; further: % of control where 0% means no effect; nearly all actives have a fitted effect of over 65% in size
#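 PINK1 protein level read as immunofluorescence by microplate cytometer in a fixed, stained stable cell line after 24 h exposure to five compound concentrations, with CCCP as control.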
# KB-3-1 tox = KB-3-1 parental cell cytotoxicity; KB-3-1 viability, CellTiter-Glo ATP luminescence, 72 h; Potency, µM (highest dose often 46.1 µM), most hits filed as cytotoxic; hit rate 1.4% among 400,000; AID 1347075; further: on the % scale 0 is the no-effect control and ±100 the full control effect; nearly all actives have a fitted effect of over 60% in size
#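 Screening of KB-3-1 cells (DMEM, 10% FBS, phenol-red free) ran from lowest to highest compound concentration; after 72 h at 37 °C viability was read luminescently and curves fitted.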
# SW480 rerep = inducers of DNA re-replication in SW480 colon cancer cells; SW480 DNA re-replication, Hoechst DNA content imaging, 48 h; Potency, µM (titrated, usually from 46.1 µM), for the others: top-dose re-replication activation, most hits filed as activators; AID 624297; hit rate 1.8% among 340,000; further: % of control where 0% means no effect; nearly all actives have a fitted effect of over 55% in size
#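 Hoechst fluorescence of nuclei (405 nm excitation, 500-530 nm emission) measured by plate-scanning imager after 48 hr compound exposure at 37 C; re-replication scored as increased number of nuclei with elevated intensity.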
# MCF10A rereplic = inducers of DNA re-replication in MCF 10A breast cells; MCF 10A DNA re-replication, Hoechst nuclear intensity, 48 h; Potency, µM (highest dose often 46.1 µM), inactives show at the highest dose activity, positive = re-replication, actives largely listed as activators; hit rate 2.9% among 350,000; further: % of control where 0% means no effect; nearly all actives have a fitted effect of over 50% in size
# * marks the source's active call; other numbers are inactive results; i = inactive; ? = inconclusive; · = not tested or not shown; ! = not confirmed by another sample; [ ] = remark or other dose. Hits are enriched below; roughly 6.7% of the tested compounds scored in any of these assays. Unless noted, the call rests on the fitted dose curve; in most records, active means well fitted curve in the direction sought with a large enough effect; inconclusive means small, poorly fitted or top-dose-only effect, or another doubt; inactive means no such curve, though single readings can be large; an effect the other way counts as inactive or inconclusive. Potency means the concentration at half of the fitted maximal effect.
SMILES,KB-V1 MDR tox,PINK1 modulator,KB-3-1 tox,SW480 rerep,MCF10A rereplic
COc1ccc(-n2c(CCc3ccccc3)nnc2SCC(=O)c2ccc(Cl)cc2)cc1,5.8µM*,5%,?,14%,23%
COC(=O)c1ccc(Cl)cc1NC(=O)Nc1nnc(N(C)Cc2ccccc2)s1,i,4%,i,·,·
COc1ccc(NC(=O)CSc2nc3nc(-c4cccs4)cc(C(F)(F)F)c3c(=O)[nH]2)c(OC)c1,i,4%,i,-82%,?
Cc1ccc(S(=O)(=O)N2CCN(C(=O)[C@H](Cc3ccccc3)NC(=O)c3ccco3)CC2)cc1C,12µM*,1%,i,0%,2%
COc1ccc(NC(=S)Nc2ccccc2)c(OC)c1,i,0%,i,9%,0%
O=C(N/N=C/c1ccc(Br)cc1)c1ccccc1-n1cccc1,15µM*,5%[38.3 µM],?,13µM*,?
COC(=O)CN1C(=O)N/C(=C/c2ccc(OC)cc2)C1=O,i,1%,i,0%,0%
CN(C)C=NC(=O)c1ccc(N2CCN(c3ncc(C(F)(F)F)cc3Cl)CC2)cc1,i,6%,i,-1%,15µM*
COc1cccc(CNC(=O)[C@@H]2CCCN2C(=O)[C@@H]2CCCN2C(=O)OC(C)(C)C)c1,i,0%,i,·,·
CCCC[C@H]1COCCS(=O)(=O)N1Cc1ccc(F)cc1,?,1%,?,-9%,0%
COCCNC(=O)C(=O)c1c(-c2ccccc2)[nH]c2ccccc12,i,0%,i,-5%,-8%
Cn1cccc1C(=O)N1CCC2(CCN(C(=O)Nc3ccccc3)CC2)CC1,·,1%,·,·,·
CCc1ccc2[nH]c(=O)c(CN(Cc3ccccc3OC)Cc3nnnn3Cc3ccco3)cc2c1,?,-4%,21µM*,?,?
COc1ccc(OCC(=O)Nc2ccc(OC)c(S(=O)(=O)N3CCCCC3)c2)cc1,i,10%,21µM*,16µM*,?
CCc1ccc(-c2cc(C)no2)cc1S(=O)(=O)NCc1ccc(OC)cc1,3.7µM*,7%,3.3µM*,·,·
COc1cc(C)c(CN2C[C@H](Sc3nc4ccccc4[nH]3)C[C@H]2C(=O)N(C)C)cc1C,·,2%,·,·,·
COc1ccccc1CCc1nnc(CCC(=O)N(C)Cc2cccc3ncccc23)o1,8.2µM*,2%,i,0%,?
Oc1c(CN2CCOCC2)cc(COCc2ccccc2)c2cccnc12,?,-1%,?,3.7µM*,?
CCc1nc2c(OCc3ccc(Cl)cc3Cl)cccn2c1N(C)C(C)=O,?,0%,i,·,·
CCc1ccc(-c2cc(C)no2)cc1S(=O)(=O)N1CCN(C(=O)c2ccco2)CC1,i,-1%,i,-1%,10%
CC1CCN(C(=O)c2cc3c(=O)n(C)c4cc(Cl)ccc4c3s2)CC1,i,-4%,i,·,·
COc1ccc(Cl)cc1NC(=O)CN1C(=O)NC(Cc2c[nH]c3ccccc23)C1=O (stereo not drawn),21µM*,0%,?,12%,4%
CCN(CC)c1ccc2cc(-c3nc(-c4ccccc4)no3)c(=O)oc2c1,i,1%,i,·,·
CSc1nc2[nH]c(=O)n(O)c(=O)c2n1Cc1ccccc1,i,?,?,2.3µM*,?
COc1ccc(NC(=O)c2ccc(NCCCN3CCOCC3)c([N+](=O)[O-])c2)cc1,9.2µM*,9%,?,-5%,14%
SMILES,KB-V1 MDR tox,PINK1 modulator,KB-3-1 tox,SW480 rerep,MCF10A rereplic
O=C(Nc1ccccc1Cl)[C@H](CSCc1ccccc1)N1Cc2ccccc2C1=O,i,1%,i,·,·
O=C(NC(Cc1ccccc1)c1ccc2c(c1)OCCCO2)c1ccccc1F (stereo not drawn),16µM*,-1%[38.3 µM],i,2%,4%
Cc1c(O)ccc2cc(S(=O)(=O)c3ccccc3)c(=O)oc12,i,0%,i,1.8µM*,4.1µM*
CC(C)C[C@H]1CN([C@@H](CC(C)C)CN2CCCC2CN2C(=S)NC[C@@H]2Cc2ccccc2)C(=S)N1CCc1ccccc1 (stereo partly drawn),?,1%,?,·,·
CS(=O)(=O)c1ccc(-c2csc(C(O)c3cccc(Cl)c3)n2)cc1 (stereo not drawn),i,3%,i,·,·
c1ccc2nc3c(nc2c1)[nH]c1ccccc13,i,-1%,i,12%,28%
COc1ccccc1N1CCN(S(=O)(=O)c2ccc3nc(-c4ccccc4)[nH]c3c2)CC1,?,4%,i,-4%,26µM*!
CC1CC(N(C(=O)c2ccco2)c2ccccc2)c2ccccc2N1C(=O)c1ccco1 (stereo not drawn),i,-6%,i,?,30%
O=C1c2ccccc2C(=O)N1CCc1c[nH]c2ccc(O)cc12,?,0%,i,3.7µM*,-2%
O=S(=O)(Nc1cccc(CO)c1)c1cccs1,i,-1%,0.21µM*,26%,-2%
OC(c1ccccc1)C(O)C(c1ccccc1)N1CCCCC1 (stereo not drawn),i,0%,i,0%,3%
Cc1csc(NC(=O)c2ccc(OCC3CCCO3)cc2)n1 (stereo not drawn),13µM*,2%,i,-4%,-6%
COc1cccc(CN2C(=O)c3cccc(N)c3C2=O)c1,i,1%,i,?,18µM*
CCC(CC)CN1CCC(CN2C(=O)C(=O)NC[C@@H]2CC(C)C)CC1,i,5%,i,·,·
COc1cc2c(cc1OC)CN(C(=O)c1ccc3nc[nH]c3c1)CC2,i,3%,?,5.8µM*,8.2µM*
N#Cc1ccc(NC(=S)NC(=O)C2CC2)cc1,i,3%,i,·,·
CCCCNC(=O)CSc1nc2cc(OC)c(OC)cc2c(=O)n1Cc1ccc(OC)cc1,2.1µM*,4%[38.3 µM],i,-5%,6%
Cc1cnc(-n2ncc(C(=O)NCCc3ccncc3)c2-c2cccs2)nc1-c1ccc(F)cc1,·,1%,·,·,·
Cc1nc2ccc(NC(=O)c3ccc(Cl)c(NC(=O)c4cccs4)c3)cc2s1,23µM*,4%,i,-8%,2%
Cc1c(C(=O)NCc2cccnc2)sc2nc(-c3ccccc3)cn12,i,0%,?,0%,?
Cc1nc(C#N)nc(Oc2ccccc2)c1Cl,·,1%,·,·,·
COc1ccc(-c2oc3ccc(-c4ccc(OC)nc4)cc3c2-c2ccc(OC)cc2)cc1,i,2%,i,?,6.5µM*
O=C(COC(=O)c1c[nH]c2ccccc12)Nc1ccc([N+](=O)[O-])cc1,i,0%,i,0%,4%

# Screening results (PubChem)
